PubChem BioAssay AID1159580 (chemical genetic matrix, 2015)
Where “and” joins values, the source holds several entries; their conditions need not be identical. Identical values can stand only once. Hit rate of the full screen: of about 5,500 compounds, about 2,000 (36%) were called active. Inconclusive results (about 18%) are left out. No stated cut-off is given here; in the data, active means normalized growth mostly below about 0.91 (no sharp cut-off); inconclusive means no clear call, values can overlap the other calls; inactive means mostly above about 0.92. The list shows a part of the results.

Assay: chemical genetic growth profiling, strain panel (AID 1159580);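 further: tested at 20 µM; growth read once vehicle control cultures reached saturation at 30 °C; 1 = growth at the plate median or of vehicle wells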
Conditions: S. cerevisiae deletion strains, growth OD

Measured: normalized growth

C[C@@H]1CC[C@H]2[C@@H](C)C(O)O[C@@H]3O[C@@]4(C)CC[C@@H]1[C@]32OO4 (some centres not stated)
active: locus YAL013W, strain DEP1, stronger effect = lower value 0.528 | locus YAL021C, strain ccr4, stronger effect = lower value 0.507 | locus YAL026C, strain drs2, stronger effect = lower value 0.358 | locus YAL030W, strain snc1, stronger effect = lower value 0.319 | locus YBL061C, strain skt5, stronger effect = lower value 0.337 | locus YBR009C, strain hhf1, stronger effect = lower value 0.215 | locus YBR023C, strain chs3, stronger effect = lower value 0.331 | locus YBR171W, strain sec66, stronger effect = lower value 0.608 | locus YBR229C, strain ROT2, stronger effect = lower value 0.7 | locus YBR231C, strain swc5, stronger effect = lower value 0.253 | locus YBR279W, strain paf1, stronger effect = lower value 0.276 | locus YCL011C, strain gbp2, stronger effect = lower value 0.231 | locus YCL016C, strain dcc1, stronger effect = lower value 0.275 | locus YCL029C, strain bik1, stronger effect = lower value 0.325 | locus YCL061C, strain MRC1, stronger effect = lower value 0.312 | locus YCL069W, strain vba3, stronger effect = lower value 0.315 | locus YCR088W, strain abp1, stronger effect = lower value 0.321 | locus YDL005C, strain med2, stronger effect = lower value 0.448 | locus YDL035C, strain GPR1, stronger effect = lower value 0.295 | locus YDL040C, strain nat1, stronger effect = lower value 0.408 | locus YDL074C, strain BRE1, stronger effect = lower value 0.556 | locus YDL101C, strain DUN1, stronger effect = lower value 0.325 | locus YDL134C, strain PPH21, stronger effect = lower value 0.314 | locus YDL185W, strain tfp1, stronger effect = lower value 0.139 | locus YDL192W, strain arf1, stronger effect = lower value 0.547 | locus YDR001C, strain nth1, stronger effect = lower value 0.377 | locus YDR069C, strain doa4, stronger effect = lower value 0.386 | locus YDR101C, strain arx1, stronger effect = lower value 0.459 | locus YDR137W, strain rgp1, stronger effect = lower value 0.348 | locus YDR150W, strain NUM1, stronger effect = lower value 0.262 | locus YDR159W, strain sac3, stronger effect = lower value 0.471 | locus YDR162C, strain NBP2, stronger effect = lower value 0.356 | locus YDR195W, strain ref2 0.54 | locus YDR297W, strain sur2, stronger effect = lower value 0.384 | locus YDR318W, strain mcm21, stronger effect = lower value 0.258 | locus YDR334W, strain swr1, stronger effect = lower value 0.276 | locus YDR335W, strain msn5, stronger effect = lower value 0.492 | locus YDR388W, stronger effect = lower value 0.316 | locus YDR392W, strain spt3, stronger effect = lower value 0.133 | locus YDR502C, strain sam2, stronger effect = lower value 0.415 | locus YEL003W, strain gim4, stronger effect = lower value 0.237 | locus YEL037C, strain rad23, stronger effect = lower value 0.407 | locus YEL061C, strain CIN8 (second series), stronger effect = lower value 0.295 | locus YEL061C, strain CIN8, stronger effect = lower value 0.302 | locus YER015W, strain faa2, stronger effect = lower value 0.179 | locus YER016W, strain bim1, stronger effect = lower value 0.235 | locus YER110C, stronger effect = lower value 0.275 | locus YER111C, strain swi4, stronger effect = lower value 0.5 | locus YER155C, strain BEM2 (second series), stronger effect = lower value 0.568 | locus YER155C, strain BEM2, stronger effect = lower value 0.345 | locus YER167W, strain BCK2, stronger effect = lower value 0.198 | locus YFR010W, strain ubp6, stronger effect = lower value 0.391 | locus YGL078C, strain dbp3, stronger effect = lower value 0.477 | locus YGL086W, strain mad1, stronger effect = lower value 0.279 | locus YGL167C, strain pmr1, stronger effect = lower value 0.781 | locus YGL173C, strain kem1, stronger effect = lower value 0.729 | locus YGL227W, strain vid30, stronger effect = lower value 0.254 | locus YGL240W, strain doc1, stronger effect = lower value 0.23 | locus YGL248W, strain PDE1, stronger effect = lower value 0.282 | locus YGL253W, strain hxk2, stronger effect = lower value 0.251 | locus YGR078C, strain PAC10, stronger effect = lower value 0.527 | locus YGR135W, strain pre9, stronger effect = lower value 0.653 | locus YGR229C, strain SMI1, stronger effect = lower value 0.286 | locus YGR252W, strain gcn5, stronger effect = lower value 0.665 | locus YHR013C, strain ard1, stronger effect = lower value 0.234 | locus YHR027C, strain rpn1, stronger effect = lower value 0.221 | locus YHR030C, strain SLT2, stronger effect = lower value 0.252 and 0.332 | locus YHR079C, strain IRE1 (second series), stronger effect = lower value 0.359 | locus YHR079C, strain IRE1, stronger effect = lower value 0.3 | locus YHR094C, strain hxt1, stronger effect = lower value 0.388 | locus YHR129C, strain ARP1, stronger effect = lower value 0.331 | locus YHR142W, strain chs7, stronger effect = lower value 0.284 | locus YHR200W, strain rpn10, stronger effect = lower value 0.562 | locus YIL066C, strain RNR3, stronger effect = lower value 0.229 | locus YIL073C, strain SPO22, stronger effect = lower value 0.308 | locus YIL125W, strain kgd1, stronger effect = lower value 0.411 | locus YIR030C, strain dcg1, stronger effect = lower value 0.381 | locus YJL092W, strain hpr5, stronger effect = lower value 0.346 | locus YJL095W, strain BCK1 (second series), stronger effect = lower value 0.267 | locus YJL095W, strain BCK1, stronger effect = lower value 0.298 and 0.302 | locus YJL115W, strain asf1, stronger effect = lower value 0.443 | locus YJL129C, strain trk1, stronger effect = lower value 0.538 | locus YJL134W, strain LCB3, stronger effect = lower value 0.589 | locus YJL154C, strain vps35, stronger effect = lower value 0.42 | locus YJL164C, strain tpk1, stronger effect = lower value 0.248 | locus YJL166W, strain qcr8, stronger effect = lower value 0.167 | locus YJL168C, strain set2, stronger effect = lower value 0.422 | locus YJL187C, strain SWE1 (second series), stronger effect = lower value 0.392 | locus YJL187C, strain SWE1, stronger effect = lower value 0.299 | locus YJR043C, strain POL32, stronger effect = lower value 0.369 | locus YJR066W, strain TOR1, stronger effect = lower value 0.319
inactive: locus YBR021W, strain FUR4, stronger effect = lower value 0.857
